These are literature values, as cited in PubChem BioAssay AID977611.

The nature of the data set: PubChem AID 977611. The following applies: PDB protein-ligand complexes, literature Kd.

The campaign covered roughly 3,900 compounds. About 3,900 (100%) were called active. No cut-off is given here; in the data, nearly all actives have Kd up to about 4200 µM. So high a share suggests a set chosen from earlier hits. This is one part of the list. Starred links: 1 amine or outer side, 2 acyl side, 3 side chain; linkers in the order of their positions; H or OH if unused. Where a SMILES comes first, the peptide text is derived from it. Non-standard residues stand in square brackets, D forms with d. Residues, ends and D or L forms follow the SMILES beside them. Peptide text beside a SMILES is read from it. The star is where a group is joined. *: point of attachment. X1 = C[C@@H]1CCCN1*; Orn(CH(NH2)2) = NC(N)NCCC[C@H](N)C(=O)O; Propyl = CCC*

For the compound `CC[C@H](C)[C@H](NC(=O)[C@H](Cc1cnc[nH]1)NC(=O)[C@H](C)NC(=O)[C@H](CCC(N)=O)NC(=O)[C@@H](NC(=O)[C@H](CCCNC(N)N)NC(=O)[C@H](CC(C)C)NC(=O)[C@H](CC(C)C)NC(=O)[C@H](CO)NC(=O)[C@@H]1CCCN1C(=O)[C@@H](NC(=O)[C@H](CC(N)=O)NC(=O)[C@@H](N)CCCCN)[C@@H](C)CC)C(C)C)C(=O)N[C@@H](CCCNC(N)N)C(=O)N[C@@H](CCCCN)C(=O)N[C@@H](CCCCN)C(=O)N[C@@H](CCSC)C(=O)N[C@H](C(=O)O)C(C)C` (HELM PEPTIDE1{K.N.I.P.S.L.L.[NC(N)NCCC[C@H](N[*:1])C(=O)[*:2]].V.Q.A.H.I.[NC(N)NCCC[C@H](N[*:1])C(=O)[*:2]].K.K.M.V}$$$$V2.0), for the setting “protein: MYOSIN A TAIL DOMAIN INTERACTING PROTEIN, PDB entry 4aom”, the Kd – broadly, the free concentration of one partner at which half of the binding sites on the other are occupied at equilibrium, for simple one-to-one binding – is 0.085 µM (active).
Consider `NC(=O)CC[C@H](NC(=O)CCc1ccc(-c2cc(-c3ccccc3)cs2)cc1)C(=O)N[C@@H](CCC(=O)O)C(N)=O`, for which, under “protein: Macrophage metalloelastase, PDB entry 3tsk”, the Kd is 0.067 µM (active).
For `CCC(CC)Nc1cc(C)nc(Oc2c(C)cc(C)cc2C)c1C`, the Kd (protein: Corticotropin-releasing factor receptor 1, T4-Lysozyme chimeric construct, PDB entry 4k5y) was 0.0067 µM (active).
As to `C=C/C(C)=C/[C@@]1(C)SC(=O)/C(=C(\O)C(F)(F)F)C1=O`, the Kd (protein: 3-OXOACYL-[ACYL-CARRIER-PROTEIN] SYNTHASE 1, PDB entry 4c73) was 12.1 µM (active).
In the case of `C=C/C(C)=C\[C@@]1(C)SC(=O)C(C(C)=O)=C1O`, the Kd reads like this: (protein: 3-OXOACYL-[ACYL-CARRIER-PROTEIN] SYNTHASE 1, PDB entry 4c6u) 25.6 µM (active); (protein: 3-OXOACYL-[ACYL-CARRIER-PROTEIN] SYNTHASE 1, PDB entry 4c6v) 25.6 µM (active).
With `CNc1nc2c(CC[C@H]3O[C@@H](OC)[C@H](OC)[C@@H]3O)c3nc(N)[nH]c(=O)c3cc2[nH]1`, the Kd (protein: tRNA guanine transglycosylase (TGT), PDB entry 4lbu) was 0.276 µM (active).
Consider `CNc1nc2c(CC[C@H]3O[C@@H](OC)[C@H](O)[C@@H]3O)c3nc(N)[nH]c(=O)c3cc2[nH]1`, for which the Kd (protein: tRNA guanine transglycosylase (TGT), PDB entry 4leq) was 0.288 µM (active).
For `O=C(O)c1ccc2nsnc2c1`, where the note is “protein: Pantothenate synthetase (T2A, E77G mutation), PDB entry 4ddm”, the Kd is 3500 µM (active).
With `COc1ccc([C@H]2OC[C@H](C)[C@@H]([C@@H](C)[C@@H](OC)[C@@H](C)CCC(=O)[C@H](C)[C@@H](C/C=C/N(C)C=O)OC)O2)cc1`, under “protein: Actin, alpha skeletal muscle, PDB entry 4k43”, the Kd is 0.132 µM (active).
As for H-DDYLWGLEAGEGISDLFD-OH, where the note is “protein: retinoblastoma (Rb), PDB entry 1n4m”, the Kd is 0.19 µM (active).
Take `CC(C)C[C@H](NC(=O)[C@H](Cc1ccc(O)cc1)NC(=O)[C@H](CCC(=O)O)NC(=O)[C@H](CCC(=O)O)NC(=O)[C@H](Cc1c[nH]c2ccccc12)NC(=O)[C@H](CO)NC(=O)[C@@H](NC(=O)[C@H](Cc1ccccc1)NC(=O)[C@@H](NC(=O)[C@@H](N[C@@H](C)O)[C@@H](C)O)C(C)C)[C@@H](C)O)C(=O)N[C@@H](CC(=O)O)C(=O)N[C@@H](Cc1c[nH]c2ccccc12)C(=O)N[C@H](C(N)=O)C(C)C` (H-[X1]VFTSWEEYLDWV-NH2): the Kd (protein: Proprotein convertase subtilisin/kexin type 9, PDB entry 4nmx) was 0.66 µM (active).
With `CC[C@H](C)[C@H](NC(=O)CNC(=O)[C@H](CCC(=O)O)NC(=O)[C@@H](N)CCC(=O)O)C(=O)N[C@@H](Cc1c[nH]c2ccccc12)C(=O)N[C@@H](C)C(=O)O` (H-EEGIWA-OH), for the setting “protein: RIM1? PDZ Domain, PDB entry 1zub”, the dissociation constant (Kd) was 0.27 µM (active).
As for `CC1(C)Nc2nc(N)[nH]c(=O)c2N=C1C(=O)NCC(=O)NCCS(=O)(=O)C[C@H]1O[C@@H](n2cnc3c(N)ncnc32)[C@H](O)[C@@H]1O`, the Kd (protein: 2-amino-4-hydroxy-6-hydroxymethyldihydropteridine pyrophosphokinase/dihydropteroate synthase HPPK-DHPS, PDB entry 4pzv) is 2 µM (active).
Take `C[C@H](N)C(=O)N1CCC[C@H]1C(=O)N1CCC[C@H]1C(=O)N[C@@H](CO)C(=O)N[C@@H](CC(N)=O)C(=O)N1CCC[C@H]1C(=O)N1CCC[C@H]1C(=O)N1CCC[C@H]1C(=O)N[C@@H](CCCNC(N)N)C(=O)N1CCC[C@H]1C(=O)N1CCC[C@H]1C` (H-APPSNPPP[Orn(CH(NH2)2)]P-X1): the Kd (protein: tandem SH3domains of p47phox, PDB entry 1ov3) is 0.19 µM (active).
As to `CC(=O)N[C@H](C(=O)N1CCC[C@H]1C(=O)N1CCC[C@H]1C(=O)N1CCC[C@H]1C(=O)N[C@H](C(=O)N1CCC[C@H]1C(=O)N1CCC[C@H]1C(=O)N[C@@H](CCCNC(N)N)C(=O)N[C@@H](CCCNC(N)N)C(=O)N[C@@H](CCCNC(N)N)C(N)=O)C(C)C)C(C)C`, the Kd (protein: Grb2(N-terminal SH3 domain), PDB entry 3gbq) is 3.5 µM (active).
As for `CCCOC[C@H](NC(=O)[C@@H](NC(=O)[C@@H]1CCCN1C(=O)[C@@H](NC(=O)[C@@H](NC(C)=O)C(C)C)[C@@H](C)O)C(C)C)C(=O)N[C@H](C(=O)N[C@@H](C)C(N)=O)[C@@H](C)O` (Ac-VTPVS(Propyl)TA-NH2), the dissociation constant Kd (protein: UDP-N-ACETYLGLUCOSAMINE--PEPTIDE N-ACETYLGLUCOSAMINYLTRANSFERASE 110 KDA SUBUNIT, PDB entry 4cdr) was 7.9 µM (active).
Regarding H-VPPPVPPPPS-OH, the Kd (protein: Ponsin, PDB entry 2o9v) was 288 µM (active).
As for H-GGRRPYIL-OH, the Kd (protein: Neurotensin Receptor 1 Mutant TM86V Delta-IC3A, PDB entry 3zev) was 0.0023 µM (active).
H-GTCVAARTRPVLSY-OH: for the setting “protein: WD REPEAT-CONTAINING PROTEIN 5, WDR5, PDB entry 4cy1”, the Kd was 0.181 µM (active).
As to `CNC(=O)C[C@@H]1NC(=O)c2csc(n2)-c2ccc(-c3nc(N(CCCCC(=O)O)C(=O)OC4CCC(C(=O)O)CC4)cs3)nc2-c2csc(n2)-c2csc(n2)[C@H]([C@@H](O)c2ccccc2)NC(=O)CNC(=O)c2nc(sc2COC)[C@H](C(C)C)NC(=O)c2nc1sc2C` (stereo partly specified), the Kd (protein: E. coli K-12 Elongation factor Tu 1, PDB entry 3u2q) is 0.006 µM (active).
`NCc1csc2ccc(Br)cc12`: the Kd (protein: CATIONIC TRYPSIN, PDB entry 4abf) was 24 µM (active).
On to `NCc1csc2ccccc12`, for which the Kd (protein: CATIONIC TRYPSIN, PDB entry 4abb) is 31 µM (active).
As to `CO[C@H]1O[C@H](CNS(=O)(=O)c2c(C)cc(C)cc2C)[C@@H](O)[C@H](O)[C@@H]1O`, for the setting “protein: FUCOSE-BINDING LECTIN PA-IIL, PDB entry 3zdv”, the Kd was 3.3 µM (active).
Regarding `NC(=O)C[C@H](NC(=O)CNC(=O)CNC(=O)[C@H](CCCNC(N)N)NC(=O)CNC(=O)CNC(=O)CNC(=O)CNC(=O)[C@@H](N)CO)C(=O)NCC(=O)NCC(=O)NCC(=O)NCC(=O)NCC(=O)NCC(=O)O` (H-SGGGG[Orn(CH(NH2)2)]GGNGGGGGG-OH), the Kd (protein: Outer membrane porin 1a (Ia;b;F)(OmpF), PDB entry 3o0e) is 1.8 µM (active).
In the case of H-SGRGK(Ac)G-OH, the Kd (protein: ATPase family AAA domain-containing protein 2 ATAD2A bromodomain, PDB entry 4tt2) was 22 µM (active).
As to `Nc1nc2cc3nc(NCCN4CCCCC4)[nH]c3cc2c(=O)[nH]1`, where the note is “protein: Queuine tRNA-ribosyltransferase TGT, PDB entry 4q4o”, the Kd was 0.0343 µM (active).
Regarding `O=c1[nH]cnc2cc3nc(NCCN4CCCCC4)[nH]c3cc12`, the Kd (protein: Queuine tRNA-ribosyltransferase TGT, PDB entry 4q4p) was 0.407 µM (active).
As to `CNc1nc2cc3nc(N)[nH]c(=O)c3cc2[nH]1`, the Kd (protein: Queuine tRNA-ribosyltransferase TGT, PDB entry 4q4s) was 0.112 µM (active).
On to `O=c1[nH]cnc2cc3nc(NCCN4CCOCC4)[nH]c3cc12`, for which the Kd (protein: Queuine tRNA-ribosyltransferase TGT, PDB entry 4q4r) was 0.369 µM (active).
In the case of `O=c1[nH]cnc2cc3nc(NCc4cccs4)[nH]c3cc12`, the Kd (protein: Queuine tRNA-ribosyltransferase TGT, PDB entry 4q4q) is 1.64 µM (active).
